# Experimental data from PubChem BioAssay AID1001 (Sanford-Burnham Center for Chemical Genomics, 2008).
# Among all 200,000 compounds or so, about 50 (0.03%) were called active. The sample as a whole holds a higher share of actives than the screen did. Measured potencies and affinities stand elsewhere. Unmarked numbers belong to inactive results. The rule behind the calls is not given here.
# Molecular target: Alkaline phosphatase, tissue-nonspecific isozyme (Homo sapiens) (UniProt P05186)
# Experiment: stimulation of alkaline phosphatase TNAP activity – biochemical, luminescent, no phosphate acceptor, uHTS, primary screen (AID 1001)
# Settings: purified TNAP, luminescent activation assay, at 20 µM, hits give high values
# Alkaline phosphatase, tissue-nonspecific isozyme (Homo sapiens), sequence (P05186 whole entry, looked up): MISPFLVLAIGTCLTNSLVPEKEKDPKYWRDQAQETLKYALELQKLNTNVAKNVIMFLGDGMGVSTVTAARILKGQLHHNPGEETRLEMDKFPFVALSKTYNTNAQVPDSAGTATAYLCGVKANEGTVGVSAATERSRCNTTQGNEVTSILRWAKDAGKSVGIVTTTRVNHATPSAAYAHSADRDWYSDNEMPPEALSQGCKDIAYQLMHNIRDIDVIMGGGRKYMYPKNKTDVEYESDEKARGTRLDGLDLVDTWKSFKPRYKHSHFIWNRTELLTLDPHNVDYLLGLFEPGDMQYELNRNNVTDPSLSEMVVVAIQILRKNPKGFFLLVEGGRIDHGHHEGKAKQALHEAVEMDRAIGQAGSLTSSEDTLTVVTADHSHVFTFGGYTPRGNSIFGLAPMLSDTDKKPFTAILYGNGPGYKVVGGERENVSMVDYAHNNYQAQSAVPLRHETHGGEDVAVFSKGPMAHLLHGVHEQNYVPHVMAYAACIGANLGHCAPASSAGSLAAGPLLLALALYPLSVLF
row,Compound,activation fold
1,COc1ccc(CN2CCNC(=O)C2CC(=O)NCc2ccc(C)s2)c(OC)c1 (centres undefined),1.1
2,CCc1cc2c(=O)[nH]c(-c3ccccn3)nc2s1,1.8
3,Cc1cc(NC(=O)CN2CCN(C)CC2)no1,1.1
4,CNC(=O)N(O)C1N(C)C(=O)N(Cc2ccccc2)C1(C)C (centres undefined),1.1
5,Cc1c(Cl)c(C(=O)NNC(=S)Nc2ccc(F)cc2)nn1C,2.7
6,CCCCNC(=O)CCC(=O)NNc1nc2ccccc2c2nc(-c3ccccc3)nn12,1.6
7,CC(C)OC(=O)C1C2C=CC3(CN(C(C)c4ccc(Br)cc4)C(=O)C13)O2 (centres undefined),1.1
8,COc1ccc(-n2cc(CNCCc3nc(C)cc(C)n3)c(-c3ccccc3Cl)n2)cc1,1
9,Oc1c(C(c2ccc(Cl)cc2)N2CCCC2)cc(Cl)c2cccnc12 (centres undefined),1.2
10,Cn1c(N/N=C2\CCCc3ccccc32)nc2c1c(=O)n(Cc1ccccc1)c(=O)n2C,2.9
11,Cn1ncc2c(NNC(=O)c3ccc(Cl)cc3Cl)ncnc21,2.4
12,CCS(=O)(=O)N1CCC(NC(=O)c2ccco2)CC1,1.1
13,Cc1nn(C)cc1/C=C/C(=O)c1ccccc1,1.1
14,C=CCN(CC=C)C(=O)C1CCC(C(=O)N(CC=C)CC=C)CC1 (centres undefined),1
15,O=C(O[C@@H]1OC2COC(=O)c3cc(O)c(O)c(O)c3-c3c(cc(O)c(O)c3O)C(=O)O[C@@H]([C@H]1O)[C@@H]2O)c1cc(O)c(O)c(O)c1,1.3
16,Cc1cc(C)c(NC(=O)CN2CCN(C)CC2)c(C)c1,1.2
17,Cc1cc(NC(=O)CCC(=O)N(Cc2ccco2)C(C(=O)NC2CCCCC2)c2cccs2)no1 (centres undefined),1.1
18,CC[n+]1c(/C=C/C=C/N(C(C)=O)c2ccccc2)sc2ccccc21,0.7
19,Cc1ccc(NC(=O)NC2(C(=O)NCc3ccccc3)CCCCC2)cc1,1.1
20,Cc1cc(Cl)ccc1OCC(=O)NCCOC(=O)Nc1sc(=S)n(C)c1C,1.2
21,O=C(CCC(=O)NNc1nc2ccccc2c2nc(-c3ccccc3)nn12)NCCCN1CCCC1=O,1.1
22,Cn1c(C(=O)NCC2CCCO2)cc2c(=O)n(C)c3ccccc3c21 (centres undefined),1.1
23,CC(C)c1[nH]nc2c1C1(CCN(Cc3ccccc3)CC1)C(C#N)=C(N)O2,0.9
24,COc1ccc2[nH]c(=O)c(CN(CCN3CCCC3)C(=O)Nc3ccccc3Cl)cc2c1,1.1
25,CC(C)(Oc1ccc(Cl)cc1)C(=O)NCc1ccc(S(N)(=O)=O)cc1,1.2
26,Cc1cc2cc3c(cc2nc1SCC(=O)O)CCC3,1
27,CC(C)CCN1CC(O)=C(c2nc3ccccc3[nH]2)C1=N,2

row,Compound,activation fold
1,COc1ccc(NC(=S)N2CCCC2c2ccc(OC)c(OC)c2)cc1 (centres undefined),0.9
2,O=[N+]([O-])c1ccccc1-c1cc(-c2ccccc2O)n[nH]1,2.1
3,CCNC(=S)NNC(=O)c1cc(C)nc2ccccc12,1.7
4,COc1cccc(-c2nnc(Nc3nc4c(F)cccc4s3)o2)c1,1.7
5,N#Cc1c(SCC(=O)O)nc(-c2ccccc2)c2c1CCCC2,1
6,CCOC(=O)CNC(=O)C(CO)NC(=O)OCc1ccccc1 (centres undefined),1.1
7,CC(C)C(OC(=O)C1=Cc2ccccc2OC1)C(=O)NC1CCCC1 (centres undefined),1.2
8,COc1nc(-c2cnccn2)sc1C,1.1
9,CNC(=S)NNC(=O)c1ccc2c(c1)OCO2,1.6
10,O=c1cc(N2CCc3ccccc3C2)[nH]c(=O)n1Cc1ccc(F)cc1,1
11,O=C(CCN1C(=O)/C(=C\c2ccccc2)SC1=S)NNC(=O)c1cccnc1,1.6
12,Cc1cc(C)cc(CC(Cc2nc3ccccc3[nH]2)c2nc3ccccc3[nH]2)c1 (centres undefined),1.6
13,S=C(NCCCn1ccnc1)Nc1ccc(Cl)cc1Cl,1
14,COC(=O)C1=C(C)N=C2SC(C#N)=C(N)N2C1c1ccc(OC)cc1 (centres undefined),1
15,O=C(O)/C=C/C(=O)N1CCN(S(=O)(=O)c2cccc(C(F)(F)F)c2)CC1,1.1
16,CC(=O)Nc1ccc(S(=O)(=O)NCc2ccccn2)cc1,1.1
17,CC(=O)c1sc(NC(=O)C(C)(C)C)nc1C,1.1
18,COc1ccc2nc(Nc3nc(CSc4nc5ccccc5[nH]4)cc(=O)[nH]3)nc(C)c2c1,2.4
19,C=CCN1C(=O)C2(NC(=O)c3ccccc3N2)c2ccccc21 (centres undefined),1.1
20,CCN(CC)c1ccc(C=Nc2ccc(N(C)C)cc2)c(O)c1,2.3
21,CCOC(=O)/C(N=Nc1sc(C(=O)OCC)c(C)c1C(=O)OCC)=C(\C)O,1
22,COc1ccc(OC)c(-c2c3cc(O)c(=O)cc-3oc3cc(O)c(O)cc23)c1,3.9 (active)
23,CCCCOC(=O)c1ccc(NC(=O)CSCc2n[nH]c(=O)[nH]2)cc1,1.4
24,COc1ccc(C(C)=O)c(Oc2nc(CN3CCOCC3)nc3scc(-c4cccs4)c23)c1,1
25,Cc1cc(C)c(-c2csc(NC(=O)C3=NN(c4ccccc4)C(=O)CC3)n2)c(C)c1,0.9
26,Cn1c(=O)c2c(nc(NCc3ccco3)n2C)n(C)c1=O,1.1
27,CCc1ccc2oc(-c3ccc(OC)cc3)cc(=Nc3c(C)n(C)n(-c4ccccc4)c3=O)c2c1,0.9
